Assay results from PubChem BioAssay (NCI).
This is part of a sample that, as a whole, favours compounds with a hit. Of some 83,000 tested, about 20% had one in any assay.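 The test compound was applied at a single concentration to cells in 96-well plates for 48 hours, and percent growth was recorded.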

What was measured:
Test in all cases: NCI-60 one-dose screen, 48 h (100 = growth as untreated, 0 = no growth, -100 = all killed)
Details in all cases: 10 µM unless noted; active = growth percent below 10; inactive = the rest
[1] = tested on: K-562 leukemia
[2] = tested on: MALME-3M melanoma
[3] = tested on: MDA-MB-231 breast
[4] = tested on: RXF 393 renal
[5] = tested on: SF-268 CNS
[6] = tested on: SF-295 CNS
[7] = tested on: SF-539 CNS
[8] = tested on: UACC-257 melanoma
[9] = tested on: M14 melanoma
[10] = tested on: DU-145 prostate

Measured: growth

Cc1ccccc1CC(N)C(=O)O (stereo unspecified)
inactive: [1] 115% | [2] 116% | [3] 116% | [4] 137% | [5] 101% | [6] 99.6% | [7] 116% | [8] 109% | [9] 100%

O=C1C=C(c2ccccc2)C(O)(c2ccccc2)C1 (stereo unspecified)
inactive: [1] 86.6% | [2] 108% | [3] 92.5% | [4] 115% | [5] 103% | [6] 94.1% | [7] 104% | [8] 97.7% | [9] 95.5%

COC(=O)C1=C(C)C(=O)CC1
inactive: [1] 96.1% | [2] 137% | [3] 102% | [4] 143% | [5] 111% | [6] 135% | [7] 109% | [8] 110% | [9] 105%

Cc1c(Cl)cccc1N=C=S
inactive: [10] 112% | [2] 99% | [3] 130% | [4] 91.9% | [5] 107% | [6] 93.9% | [7] 90.2% | [8] 92.7% | [9] 90.6%
